# This is a sample that favours compounds with a hit; in the whole collection about 3.6% have one here.
# TROY signal inh: blocks TROY-dependent signaling in reporter cells; Q293 LMP1-TROYcd NF-kB luciferase reporter, 4 h; inhibition, % at 10 µM; actives 0.98% (n = 360,000);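 active = compounds whose plate-normalised and pattern-corrected inhibition of the luciferase reporter signal at the single screening dose is 50% or more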
# EBV LMP1 NFkB: Epstein-Barr LMP1 NF-kappaB reporter inhibition; actives 0.69% (n = 350,000); LMP1-induced NF-kappaB luciferase reporter cells, luminescence; inhibition, % at 12.5 µM; in the data active = inhibition above about 41%; inconclusive = no clear call, values can overlap the other calls;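 note: 0% = neutral control wells and 100% = reference inhibitor control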
# TWEAK-Fn14 inh: TWEAK-Fn14 signaling inhibition; actives 2% (n = 360,000); TWEAK-stimulated Fn14 reporter cells, luciferase luminescence, 8 h; inhibition, % at 10 µM; AID 1159606; in the data active = inhibition above about 50%
# HSF1 inhib: HSF1 inhibition | NIH3T3-HGL HSE-luciferase, MG132-induced, luminescence 8 h; stronger effect = lower value | actives 0.77% (n = 300,000) | activity change, negative = inhibition, % at 7.5 µM (by protocol);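 active = more than half of replicate wells show activity change below -50%, luminescence cut by over half; inconclusive = some wells, but at most half, below -50%; inactive = no replicate well below -50%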;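 note: luciferase reports HSF-1 transcriptional activity via heat shock element; 0% = median of DMSO wells and -100% = zero luminescence signal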
# HSF-1 act: increases HSF-1 driven luciferase reporter signal; NIH3T3-HGL HSF-1 luciferase reporter, MG132, 8 h; 100% = twice DMSO control signal; activation, % at 9 µM; actives 1.7% (n = 300,000);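 active = mean replicate activation of at least 50% with a set share of replicates each reaching 50%; inconclusive = only one of those two conditions met; inactive = mean below 50% and too few replicates reaching it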;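 note: 0% = median of the neutral control wells and 100% = twice that signal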
# LGR2 antag: blocks bursicon-induced cAMP signaling via Drosophila LGR2. HEK293 LGR2, CRE-luciferase, bursicon-stimulated, 4 h. inhibition, % at 9.99 µM. actives 0.35% (n = 380,000). AID 720647;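 active = drop in luminescence signal, shown as inhibition above about 50% in the replicate tests, limit read from the data, passing the limit was not always enough; inconclusive = probably only some replicates passing the limit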;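 note: agonist challenge used bursicon conditioned medium at about half maximal strength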
# Active calls of the source: *; ? = inconclusive; . = no result given.
SMILES,TROY signal inh,EBV LMP1 NFkB,TWEAK-Fn14 inh,HSF1 inhib,HSF-1 act,LGR2 antag
COc1ccc(N=C2SC(C(=O)N3CCN(c4ccccc4)CC3)CC(=O)N2C)cc1 (configuration not stated),-3,11,13,-77*,-82,-12
CCOc1ccc(/C=C/[N+](=O)[O-])c2ccccc12,-19,75*,-12,47,76*,.
Cc1ccc(OCc2nnc(SC(C)C(=O)O)n2-c2ccccc2)cc1 (configuration not stated),9,7,7,-63*,-68,7
COC(=O)CSc1nc(N2CCCCC2)c2c(c1C#N)CCCC2,-17,1,91*,-4,8,.
Cc1ncoc1C(=O)Nc1ccc2c(c1)OCCO2,42,30,73*,-23,-20,.
CCCNC(=O)C1(C)CCCN(Cc2ccc(-c3ccccc3)o2)C1 (configuration not stated),2,.,70*,.,.,24
CC(C)c1ccc(-n2cccc2/C=C2/C(=N)N3C=CSC3=NC2=O)cc1,42,2,55*,-8,-9,53*
CC(=O)c1c(C)[nH]c(C(=O)Nc2cc(C)cc(C)c2)c1C,-3,2,-1,17,36,.
COc1ccc(/C=C2/SC(=S)N(c3ccc(S(=O)(=O)Nc4nccs4)cc3)C2=O)cc1,54*,6,39,3,21,30
O=C(Nc1cccnc1)c1cc(-c2ccc(Cl)c(Cl)c2)on1,-53,9,-2,11,?,-28
Cc1nn(CC(=O)NCc2ccccc2)c(C)c1[N+](=O)[O-],2,4,4,-1,-3,.
CN1CCN(c2ccc3sc(-n4ccc5ccccc54)nc3c2)CC1,80*,9,65*,.,.,39
O=[N+]([O-])c1cccc(-c2ccc(C(=S)N3CCOCC3)o2)c1,-43,-54,-7,49,79*,-57
COc1c(CC=C(C)C)cc(C2CC(=O)c3c(O)cc(O)cc3O2)cc1CC=C(C)C (configuration not stated),5,-7,-16,-91*,-91,.
O=C(C[C@@H]1C[C@H]2c3cc(NS(=O)(=O)c4ccc(F)cc4)ccc3O[C@H]2[C@@H](CO)O1)N1CCCCC1,.,.,.,.,.,1
CCOC(=O)c1cnc(SC)nc1Oc1cccc(NS(=O)(=O)c2ccccc2)c1,-10,-3,55*,9,36,.
CCC(=O)N(C)C[C@@H]1Oc2cc(-c3ccncc3)ccc2S(=O)(=O)N([C@@H](C)CO)C[C@H]1C,.,.,.,.,.,-8
CCCc1ccc2oc(C(=O)N3CCC(O)CC3)c(C)c2c1,-27,-17,-21,14,22,-31
CCCNC(=O)N1C[C@@H](C)[C@H](OC)CN(C)C(=O)c2ccc(NC(C)=O)cc2OC[C@@H]1C,.,.,.,.,.,-3
O=C1C2C(C(=O)N1/N=C/c1ccc([N+](=O)[O-])o1)C1C=CC2C12CC2 (configuration not stated),-16,-24,49,10,8,4
C[C@H]1CN([C@@H](C)CO)C(=O)CCCn2cc(nn2)CO[C@H]1CN(C)C(=O)Cc1ccccc1,.,.,.,.,.,21
COc1ccc(C(NC(=O)C2CCN(CCOc3ccc(Cl)cc3Cl)CC2)c2cccs2)cc1 (configuration not stated),51*,.,-4,.,.,.
O=C(NCCC1=CCCCC1)C1CCN(C(=O)Nc2ccccc2)CC1,-3,6,110*,12,6,.
OC12CCCCC1C(c1ccc3c(c1)OCO3)N(Cc1ccc(F)cc1)CC2 (configuration not stated),3,8,-4,23,54*,.
CN(C)c1ccnc(NCc2ccccc2)c1C#N,-35,-3,-9,4,11,-13
SMILES,TROY signal inh,EBV LMP1 NFkB,TWEAK-Fn14 inh,HSF1 inhib,HSF-1 act,LGR2 antag
C[C@@H]1CCCCO[C@@H](CN(C)C(=O)C2CCCCC2)[C@H](C)CN([C@@H](C)CO)C(=O)c2cc(NC(=O)Nc3ccc(C(F)(F)F)cc3)ccc2O1,.,.,.,.,.,7
CCOc1cc(/C=N/O)ccc1OCc1ccc(C)cc1,-60,-20,-9,38,33,-87
COc1ccc(C(=O)CN2C(=O)c3ccccc3S2(=O)=O)cc1Br,35,15,62*,-4,1,37
COc1cccc(CN=C2Nc3ccccc3CS2)c1,-42,-21,-18,31,43,-21
COc1cccc(C(=O)OCn2nnc3ccccc3c2=O)c1OC,-24,53*,10,6,-14,.
O=C(Nc1nc2c(s1)CCCC2)c1ccc(N2C(=O)CCC2=O)cc1,-31,-7,-12,12,34,-36
CCCCOc1ccc(S(=O)(=O)N2CCN(C)CC2)cc1,-63,-3,0,10,26,-65
CCCNC(=O)N1CCC2(CC1)CN(C(=O)CC)[C@H](CO)c1c2c2ccc(OC)cc2n1C,.,.,.,.,.,-4
Nc1ccc(S(=O)(=O)N2CCC(Cc3ccccc3)CC2)cc1,-2,3,-3,-55*,-64,-19
COc1ccc(NC(=O)C2c3ccccc3OCC(=O)N2C2CC2)cc1 (configuration not stated),-15,.,1,.,.,-1
CCOC(=O)C1CCN(c2c(NCc3ccc(C(=O)NC4CCCC4)cc3)c(=O)c2=O)CC1,5,-7,-2,7,10,12
CN(C)C(=O)c1cccc(-c2ccccc2[C@H]2[C@@H](CO)N(C(=O)C3CCCC3)[C@H]2C#N)c1,.,.,.,.,.,-7
CC1CCN(CCCNC(=O)COc2cc(=O)n(C)c3ccccc23)CC1,-10,-2,-33,21,57*,-2
CC/C(=N\NS(=O)(=O)c1ccc(C)cc1)c1ccco1,4,5,19,-64*,-72,2
Cc1nc(-c2ccc(NC(=O)c3ccco3)cc2)cs1,50*,64*,97*,?,-50,93*
CC(C)c1ccc(NC2(C#N)C(=O)Nc3ccccc32)cc1 (configuration not stated),9,-2,-22,-61*,-67,14
COc1ccc(C(=O)NC(=S)NCCO)cc1Br,4,-8,-9,-68*,-74,-28
COc1ccc(CN(C)C[C@@H]2OCCCC[C@H](C)Oc3ccc(NC(=O)Cc4ccccc4)cc3C(=O)N([C@@H](C)CO)C[C@H]2C)cc1,.,.,.,.,.,-1
CNc1oc(C)nc1S(=O)(=O)c1ccccc1,-3,0,0,-8,-13,.
C=CCn1c(N)c(C(=O)OC(C)CC)c2nc3ccccc3nc21 (configuration not stated),38,2,25,5,34,.
Fc1ccc(Cn2c(-c3cscn3)nc3ccccc32)c(Cl)c1,5,-9,-24,2,12,.
Cc1ccc(NC(=O)c2sc(N)nc2-c2ccc([N+](=O)[O-])cc2)c(C)c1,-9,8,-30,41,63*,6
